These results are taken from PubChem BioAssay AID1645855 (Buhrlage Lab, Dana-Farber Cancer Institute and Novartis …, 2021).

Screen size: about 47,000 compounds; about 3,100 (6.6%) were called active. The sample holds actives, similar compounds and a random draw of the others, so the mix is not that of the screen. No stated cut-off is given here; in the data, active means inhibition above about 30%; inactive means the rest.

Ubiquitin carboxyl-terminal hydrolase 17-like protein 5 (Homo sapiens), sequence (A8MUK1 whole entry, looked up): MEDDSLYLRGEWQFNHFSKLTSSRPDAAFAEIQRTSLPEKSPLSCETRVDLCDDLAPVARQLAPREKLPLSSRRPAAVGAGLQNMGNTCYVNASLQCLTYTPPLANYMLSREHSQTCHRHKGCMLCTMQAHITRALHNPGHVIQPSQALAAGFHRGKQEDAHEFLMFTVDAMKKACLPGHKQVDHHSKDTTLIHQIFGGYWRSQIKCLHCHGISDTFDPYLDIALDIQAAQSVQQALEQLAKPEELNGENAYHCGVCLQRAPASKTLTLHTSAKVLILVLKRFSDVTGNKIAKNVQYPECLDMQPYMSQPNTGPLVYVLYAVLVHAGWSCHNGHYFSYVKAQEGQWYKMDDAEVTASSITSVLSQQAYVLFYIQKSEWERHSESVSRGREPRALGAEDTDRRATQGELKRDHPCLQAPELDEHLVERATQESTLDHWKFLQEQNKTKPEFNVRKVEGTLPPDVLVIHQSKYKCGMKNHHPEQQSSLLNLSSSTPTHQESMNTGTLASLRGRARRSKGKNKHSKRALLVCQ

The test concerns the target Ubiquitin carboxyl-terminal hydrolase 17-like protein 5 (Homo sapiens) (UniProt A8MUK1). Put plainly: inhibitors of human USP17 deubiquitinase (AID 1645855). The settings on record: purified USP17, Ub-rhodamine cleavage fluorescence, 3 h; at 50 µM; hits give high values.
Turning to `CC(C)Oc1ccc(CNC(=O)C2CCCN(c3ccc(N4CCOCC4)nn3)C2)cc1` (centres undefined), the inhibition is -6.08% (inactive).
The value for `Cc1nc(-c2cccc(S(=O)(=O)Nc3ccccc3C)c2)no1` was -1.13% (inactive).
The same measure for `Cc1nn(-c2ccccc2)c(C)c1S(=O)(=O)N1CCN(c2ccccn2)CC1`: -17.2% (inactive).
As to `COc1ccc(OC)c(NC(=O)C(Cc2c[nH]c3ccccc23)N2CCS(=O)(=O)CC2)c1` (centres undefined), the inhibition is 3.96% (inactive).
On to `CC1COc2ccccc2N1C(=O)c1ccc(F)cc1` (centres undefined), for which the inhibition was 0.747% (inactive).
The value for `CCCc1nc2sc3c(N4CCC(C)CC4)ncnc3c2c2c1CCC2` was -14.3% (inactive); that for `NC(=O)c1ccc(NC(=O)Cc2cc(-c3ccc(Cl)cc3)on2)cc1` was 58.4% (active).
The value for `CN1CCN(c2nc3c(s2)CN(C(=O)c2ccccc2)CC3)CC1` was -15.2% (inactive).
The value for `CC(C)n1cnc(-c2cc(C(=O)NC3CC3)c3ccccn23)c1` was -51.2% (inactive).
Consider `O=C(CCc1csc(NC(=O)c2ccc(=O)[nH]c2)n1)NCCc1c[nH]c2ccccc12`, for which the inhibition is 36.5% (active).
The value for `c1ccc(Nc2cc(CC3CCN(Cc4cnc[nH]4)CC3)ncn2)nc1` was -12.1% (inactive).
The value for `O=C(Cn1cc(S(=O)(=O)Cc2ccccc2Cl)c2ccccc21)N1CCCCCC1` was 42% (active); that for `Cc1nn(-c2ccccc2)c(C)c1S(=O)(=O)Nc1ccccc1C(N)=O` was 7.84% (inactive); that for `Cc1cc(F)ccc1NC(=O)Cc1n[nH]c(Cc2ccccc2)n1` was -9.74% (inactive).
The value for `CNS(=O)(=O)c1ccc(CNC(=O)c2cc(-c3ccc(C)cc3)no2)cc1` was 65% (active); that for `CCOC(=O)c1cc(C)nc2c1c(=O)n(Cc1nc(-c3ccccc3)oc1C)c(=O)n2C` was -6.3% (inactive); that for `CC(=O)N1CC[C@H]2COC(=O)N(Cc3ccccc3)[C@@H]2C1` was 5.56% (inactive).
Take `Cc1ccccc1CNC(=O)C1CCN(c2cnc3nccnc3c2)CC1`: the inhibition was -13% (inactive).
The value for `O=C(c1sc(N2CCCCC2)nc1-c1ccccc1)c1c[nH]c2ccccc12` was -31.2% (inactive); that for `Cc1ccc(C(=O)N2CCc3cc(-c4csc(NC(=O)CNc5ccccc5)n4)ccc32)cc1` was 32.4% (active); that for `COc1cccc(N2CCN(C(=O)CCC3=NS(=O)(=O)c4ccc(C)cc4N3)CC2)c1` was -26.5% (inactive).
The value for `CNC(=O)c1cnn2c(C3CCCN(c4ncccn4)C3)ccnc12` (centres undefined) was 2.6% (inactive).
Consider `O=C(CSc1ncnc2c1oc1ccccc12)NC1CCCC1`, for which the inhibition was 61.3% (active).
The value for `Cc1ccn2cc(-c3ccc(NS(=O)(=O)c4cc(C)c(C)cc4C)cc3)nc2n1` was -32.9% (inactive).

As usually defined, the inhibition is the relative decrease from the control value, in per cent.
